# From paper PMC7862700, “An all-to-all approach to the identification of sequence-specific readers for epigenetic DNA modifications on cytosine”
# Tests used:
# Test in all cases: DAPPL (digital affinity profiling via proximity ligation, sequencing); 10 mM Tris-HCl pH 7.5, 50 mM NaCl, 1 mM DTT, 4% glycerol, room temperature, 30 min; GST-TFs on glutathione beads, 16-mer random dsDNA library, 0.1% formaldehyde crosslink after washing; high values mean tight binding
# FEV = molecular target: T1, FEV (Homo sapiens, UniProt Q99581 1-238); settings: protein: recombinant; tags: N-terminal GST; dsDNA, one strand shown
# T1 sequence: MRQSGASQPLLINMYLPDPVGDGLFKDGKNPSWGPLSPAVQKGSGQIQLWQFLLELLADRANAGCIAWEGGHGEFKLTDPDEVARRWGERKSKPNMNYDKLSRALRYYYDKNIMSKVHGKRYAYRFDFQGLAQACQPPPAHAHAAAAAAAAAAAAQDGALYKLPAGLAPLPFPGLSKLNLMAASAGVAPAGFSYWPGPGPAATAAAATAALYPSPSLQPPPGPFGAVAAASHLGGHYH
# Method in brief: (§1)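 Yeast served to express human transcription factors as GST fusions, which were then captured on glutathione beads and labelled with DNA barcodes. Pooled with a tag-only sample, they were incubated with 200 nmole of a 16-mer random double-stranded DNA library for 30 min at room temperature in Tris/NaCl/DTT/glycerol buffer, washed, crosslinked with 0.1% formaldehyde, ligated by proximity, amplified by PCR and sequenced. Dividing each hexamer's read frequency for a factor by its frequency for the tag-only sample gives the binding signal.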
# ETV5 = ETV5 (Homo sapiens, UniProt P41161 1-510); settings: protein: recombinant; tags: N-terminal GST; dsDNA, one strand shown
# Chain of ETV5 (P41161 whole entry): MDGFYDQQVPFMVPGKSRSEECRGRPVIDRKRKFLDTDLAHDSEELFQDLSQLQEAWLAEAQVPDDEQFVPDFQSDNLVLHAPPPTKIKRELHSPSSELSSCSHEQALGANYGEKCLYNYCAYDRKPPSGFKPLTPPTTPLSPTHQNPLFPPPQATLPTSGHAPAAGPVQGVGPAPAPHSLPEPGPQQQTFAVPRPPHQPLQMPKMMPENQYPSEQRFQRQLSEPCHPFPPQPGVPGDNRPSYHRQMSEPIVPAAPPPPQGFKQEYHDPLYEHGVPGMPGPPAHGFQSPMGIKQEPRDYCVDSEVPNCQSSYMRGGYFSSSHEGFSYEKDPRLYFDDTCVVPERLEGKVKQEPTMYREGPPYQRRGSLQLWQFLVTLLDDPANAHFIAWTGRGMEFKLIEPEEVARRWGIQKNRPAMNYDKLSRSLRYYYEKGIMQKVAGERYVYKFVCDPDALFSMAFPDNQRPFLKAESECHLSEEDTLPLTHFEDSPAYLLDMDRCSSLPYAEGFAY
# Method in brief: as §1
# HSF1 = HSF1 (Homo sapiens, UniProt Q00613 1-529); settings: protein: recombinant; tags: N-terminal GST; chain copies: 3; dsDNA, one strand shown
# Chain of HSF1 (Q00613 whole entry): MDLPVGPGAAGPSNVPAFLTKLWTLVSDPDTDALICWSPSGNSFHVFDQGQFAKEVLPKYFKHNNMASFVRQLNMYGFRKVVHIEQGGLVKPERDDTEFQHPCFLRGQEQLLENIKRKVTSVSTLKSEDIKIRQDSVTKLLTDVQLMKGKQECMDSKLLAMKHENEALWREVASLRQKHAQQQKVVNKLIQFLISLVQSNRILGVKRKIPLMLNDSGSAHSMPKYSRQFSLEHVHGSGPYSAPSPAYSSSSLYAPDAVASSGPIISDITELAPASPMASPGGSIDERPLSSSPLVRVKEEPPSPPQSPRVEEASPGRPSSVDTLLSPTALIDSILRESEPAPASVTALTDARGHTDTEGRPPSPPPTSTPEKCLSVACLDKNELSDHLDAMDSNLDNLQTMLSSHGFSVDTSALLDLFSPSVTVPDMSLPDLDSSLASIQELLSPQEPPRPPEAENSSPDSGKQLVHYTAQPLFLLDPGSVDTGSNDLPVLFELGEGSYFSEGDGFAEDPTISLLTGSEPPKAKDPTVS
# Method in brief: as §1
# SPIC = molecular target: T2, SPIC (Homo sapiens, UniProt Q8N5J4 1-248); settings: protein: recombinant; tags: N-terminal GST; dsDNA, one strand shown
# T2 sequence: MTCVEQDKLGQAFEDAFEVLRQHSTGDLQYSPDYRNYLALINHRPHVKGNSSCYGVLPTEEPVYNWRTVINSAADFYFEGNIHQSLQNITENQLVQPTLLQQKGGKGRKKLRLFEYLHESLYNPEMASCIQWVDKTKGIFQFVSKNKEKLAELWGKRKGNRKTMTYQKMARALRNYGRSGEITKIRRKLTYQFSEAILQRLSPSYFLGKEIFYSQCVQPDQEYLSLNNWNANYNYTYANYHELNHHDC
# Method in brief: as §1
# ELF4 = ELF4 (Homo sapiens, UniProt Q99607 1-663); settings: protein: recombinant; tags: N-terminal GST; dsDNA, one strand shown
# Chain of ELF4 (Q99607 whole entry): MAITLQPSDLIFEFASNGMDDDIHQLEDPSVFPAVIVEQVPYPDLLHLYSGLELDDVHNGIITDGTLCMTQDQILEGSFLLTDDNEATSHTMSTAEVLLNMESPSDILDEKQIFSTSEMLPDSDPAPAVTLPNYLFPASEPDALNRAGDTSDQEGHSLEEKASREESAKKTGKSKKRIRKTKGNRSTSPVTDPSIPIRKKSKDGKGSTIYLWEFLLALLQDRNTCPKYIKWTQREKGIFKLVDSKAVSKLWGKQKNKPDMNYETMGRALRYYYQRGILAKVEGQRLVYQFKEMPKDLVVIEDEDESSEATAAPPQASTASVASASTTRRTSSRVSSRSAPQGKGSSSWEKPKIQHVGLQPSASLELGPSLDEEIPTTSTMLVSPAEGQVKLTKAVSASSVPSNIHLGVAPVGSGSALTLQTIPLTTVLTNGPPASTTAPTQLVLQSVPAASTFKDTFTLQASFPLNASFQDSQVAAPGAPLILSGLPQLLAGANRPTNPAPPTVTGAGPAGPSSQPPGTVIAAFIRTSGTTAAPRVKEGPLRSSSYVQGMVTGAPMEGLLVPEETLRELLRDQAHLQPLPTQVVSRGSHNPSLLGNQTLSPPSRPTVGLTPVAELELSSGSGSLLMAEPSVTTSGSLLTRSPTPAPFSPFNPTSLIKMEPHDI
# Method in brief: as §1
# ELK4 = molecular target: T3, ELK4 (Homo sapiens, UniProt P28324-2 1-405); settings: protein: recombinant; tags: N-terminal GST; dsDNA, one strand shown
# T3 sequence: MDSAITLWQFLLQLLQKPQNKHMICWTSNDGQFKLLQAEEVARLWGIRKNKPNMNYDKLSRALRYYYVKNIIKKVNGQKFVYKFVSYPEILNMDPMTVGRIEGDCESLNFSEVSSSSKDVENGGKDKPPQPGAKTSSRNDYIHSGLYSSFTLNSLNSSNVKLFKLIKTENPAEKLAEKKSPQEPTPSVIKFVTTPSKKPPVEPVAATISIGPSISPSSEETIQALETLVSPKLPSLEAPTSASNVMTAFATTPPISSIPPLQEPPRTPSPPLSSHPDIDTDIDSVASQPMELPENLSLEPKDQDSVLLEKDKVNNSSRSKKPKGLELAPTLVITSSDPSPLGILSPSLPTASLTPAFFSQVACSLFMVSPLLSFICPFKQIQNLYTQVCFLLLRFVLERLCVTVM
# Method in brief: as §1
# ETV2 = molecular target: T4, ETV2 (Homo sapiens, UniProt O00321 1-342); settings: protein: recombinant; tags: N-terminal GST; dsDNA, one strand shown
# T4 sequence: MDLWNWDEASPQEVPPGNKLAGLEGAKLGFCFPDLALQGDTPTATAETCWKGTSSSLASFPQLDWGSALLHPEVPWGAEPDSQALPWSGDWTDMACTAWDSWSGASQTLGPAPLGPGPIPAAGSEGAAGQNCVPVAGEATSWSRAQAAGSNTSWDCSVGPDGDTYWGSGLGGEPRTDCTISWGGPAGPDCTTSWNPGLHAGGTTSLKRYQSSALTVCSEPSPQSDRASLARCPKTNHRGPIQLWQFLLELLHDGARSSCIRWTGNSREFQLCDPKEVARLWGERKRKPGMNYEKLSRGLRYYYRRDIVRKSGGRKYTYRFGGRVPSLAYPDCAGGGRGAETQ
# Method in brief: as §1
# ELF3 = molecular target: T5, ELF3 (Homo sapiens, UniProt P78545 1-371); settings: protein: recombinant; tags: N-terminal GST; dsDNA, one strand shown
# T5 sequence: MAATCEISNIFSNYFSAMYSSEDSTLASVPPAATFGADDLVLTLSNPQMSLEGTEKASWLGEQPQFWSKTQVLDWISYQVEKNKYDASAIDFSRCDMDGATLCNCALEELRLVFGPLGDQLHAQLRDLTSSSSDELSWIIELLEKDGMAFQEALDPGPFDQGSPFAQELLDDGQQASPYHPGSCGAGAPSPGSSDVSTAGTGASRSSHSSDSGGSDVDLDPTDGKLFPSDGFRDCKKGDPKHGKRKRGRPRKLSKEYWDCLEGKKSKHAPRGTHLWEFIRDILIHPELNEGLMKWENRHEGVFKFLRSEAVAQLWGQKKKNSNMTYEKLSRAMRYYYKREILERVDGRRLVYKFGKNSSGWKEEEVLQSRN
# Method in brief: as §1
# CRX = CRX (Homo sapiens, UniProt O43186 1-299); settings: protein: recombinant; tags: N-terminal GST; dsDNA, one strand shown
# Chain of CRX (O43186 whole entry): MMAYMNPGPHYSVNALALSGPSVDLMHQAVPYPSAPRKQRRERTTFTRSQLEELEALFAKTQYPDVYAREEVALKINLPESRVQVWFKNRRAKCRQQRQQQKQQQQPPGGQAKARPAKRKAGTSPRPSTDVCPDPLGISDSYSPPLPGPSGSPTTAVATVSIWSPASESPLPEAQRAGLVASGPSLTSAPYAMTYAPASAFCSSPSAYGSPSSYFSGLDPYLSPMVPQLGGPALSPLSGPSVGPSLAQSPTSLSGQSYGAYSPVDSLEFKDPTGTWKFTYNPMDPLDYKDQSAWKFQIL
# Method in brief: as §1
# ETV1 = ETV1 (Homo sapiens, UniProt P50549 1-477); settings: protein: recombinant; tags: N-terminal GST; dsDNA, one strand shown
# Chain of ETV1 (P50549 whole entry): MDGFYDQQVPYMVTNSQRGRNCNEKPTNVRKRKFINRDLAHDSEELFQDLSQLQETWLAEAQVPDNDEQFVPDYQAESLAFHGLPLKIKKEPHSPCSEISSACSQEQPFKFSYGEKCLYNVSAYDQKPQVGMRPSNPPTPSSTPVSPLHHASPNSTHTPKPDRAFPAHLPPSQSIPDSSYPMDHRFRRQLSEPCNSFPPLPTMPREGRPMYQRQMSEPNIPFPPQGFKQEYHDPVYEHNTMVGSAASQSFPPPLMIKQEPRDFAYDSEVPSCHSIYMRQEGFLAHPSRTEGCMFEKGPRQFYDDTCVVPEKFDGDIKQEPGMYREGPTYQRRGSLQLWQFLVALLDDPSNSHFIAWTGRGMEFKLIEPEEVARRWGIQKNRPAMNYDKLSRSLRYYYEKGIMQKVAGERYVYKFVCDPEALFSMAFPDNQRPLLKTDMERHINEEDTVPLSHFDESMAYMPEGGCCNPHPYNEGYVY
# Method in brief: as §1
# ERF = molecular target: T6, ERF (Homo sapiens, UniProt P50548 1-548); settings: protein: recombinant; tags: N-terminal GST; dsDNA, one strand shown
# T6 sequence: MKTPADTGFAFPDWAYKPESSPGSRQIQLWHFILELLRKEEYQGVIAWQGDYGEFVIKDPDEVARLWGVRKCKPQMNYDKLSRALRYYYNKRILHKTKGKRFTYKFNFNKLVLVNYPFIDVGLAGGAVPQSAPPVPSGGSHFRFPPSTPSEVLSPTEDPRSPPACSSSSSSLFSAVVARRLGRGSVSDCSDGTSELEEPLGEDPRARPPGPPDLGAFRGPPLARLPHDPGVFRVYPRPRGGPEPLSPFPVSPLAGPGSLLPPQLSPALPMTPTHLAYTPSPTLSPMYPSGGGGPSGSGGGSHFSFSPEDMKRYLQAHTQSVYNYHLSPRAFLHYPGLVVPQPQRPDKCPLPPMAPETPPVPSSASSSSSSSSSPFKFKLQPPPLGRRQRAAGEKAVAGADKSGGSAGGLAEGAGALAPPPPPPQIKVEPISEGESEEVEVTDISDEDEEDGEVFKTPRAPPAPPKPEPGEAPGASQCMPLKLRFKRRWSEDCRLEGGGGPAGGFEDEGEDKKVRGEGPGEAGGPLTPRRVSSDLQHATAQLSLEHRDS
# Method in brief: as §1
# ETV3L = molecular target: T7, ETV3L (Homo sapiens, UniProt Q6ZN32 1-361); settings: protein: recombinant; tags: N-terminal GST; dsDNA, one strand shown
# T7 sequence: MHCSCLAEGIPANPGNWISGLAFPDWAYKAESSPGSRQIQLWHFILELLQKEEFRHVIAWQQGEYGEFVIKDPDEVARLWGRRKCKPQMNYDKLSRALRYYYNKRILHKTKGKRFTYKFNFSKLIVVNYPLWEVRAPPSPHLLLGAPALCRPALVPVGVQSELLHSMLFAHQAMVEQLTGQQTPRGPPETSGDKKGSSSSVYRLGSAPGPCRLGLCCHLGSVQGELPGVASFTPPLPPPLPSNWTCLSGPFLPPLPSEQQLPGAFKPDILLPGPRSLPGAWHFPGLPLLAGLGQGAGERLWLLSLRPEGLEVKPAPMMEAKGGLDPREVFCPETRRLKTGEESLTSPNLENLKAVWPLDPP
# Method in brief: as §1
# ETS2 = molecular target: T8, ETS2 (Homo sapiens, UniProt P15036 1-469); settings: protein: recombinant; tags: N-terminal GST; dsDNA, one strand shown
# T8 sequence: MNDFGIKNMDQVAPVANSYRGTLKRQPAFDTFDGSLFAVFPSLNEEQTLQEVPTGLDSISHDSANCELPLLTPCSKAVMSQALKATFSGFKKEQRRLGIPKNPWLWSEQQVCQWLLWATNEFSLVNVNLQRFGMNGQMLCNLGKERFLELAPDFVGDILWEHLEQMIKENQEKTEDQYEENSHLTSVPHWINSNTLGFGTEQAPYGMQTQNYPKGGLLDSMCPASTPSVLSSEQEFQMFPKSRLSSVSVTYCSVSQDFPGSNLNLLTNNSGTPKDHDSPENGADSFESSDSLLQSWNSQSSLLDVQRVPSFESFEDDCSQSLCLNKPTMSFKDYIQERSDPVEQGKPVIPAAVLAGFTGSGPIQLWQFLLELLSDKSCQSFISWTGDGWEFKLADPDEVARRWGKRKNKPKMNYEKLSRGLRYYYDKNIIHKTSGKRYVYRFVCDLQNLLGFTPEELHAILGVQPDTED
# Method in brief: as §1
# SPDEF = molecular target: T9, SPDEF (Homo sapiens, UniProt O95238 1-335); settings: protein: recombinant; tags: N-terminal GST; dsDNA, one strand shown
# T9 sequence: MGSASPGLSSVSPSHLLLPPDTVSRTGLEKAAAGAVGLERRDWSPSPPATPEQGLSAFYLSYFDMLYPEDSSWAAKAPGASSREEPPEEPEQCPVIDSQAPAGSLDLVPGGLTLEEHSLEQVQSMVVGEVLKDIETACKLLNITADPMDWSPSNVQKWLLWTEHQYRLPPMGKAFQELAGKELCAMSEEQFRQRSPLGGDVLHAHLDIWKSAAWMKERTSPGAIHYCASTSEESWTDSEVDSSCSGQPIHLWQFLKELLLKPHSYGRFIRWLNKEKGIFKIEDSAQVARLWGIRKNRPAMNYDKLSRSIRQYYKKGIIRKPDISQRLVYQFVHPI
# Method in brief: as §1
# ETV7 = molecular target: T10, ETV7 (Homo sapiens, UniProt Q9Y603 1-341); settings: protein: recombinant; tags: N-terminal GST; dsDNA, one strand shown
# T10 sequence: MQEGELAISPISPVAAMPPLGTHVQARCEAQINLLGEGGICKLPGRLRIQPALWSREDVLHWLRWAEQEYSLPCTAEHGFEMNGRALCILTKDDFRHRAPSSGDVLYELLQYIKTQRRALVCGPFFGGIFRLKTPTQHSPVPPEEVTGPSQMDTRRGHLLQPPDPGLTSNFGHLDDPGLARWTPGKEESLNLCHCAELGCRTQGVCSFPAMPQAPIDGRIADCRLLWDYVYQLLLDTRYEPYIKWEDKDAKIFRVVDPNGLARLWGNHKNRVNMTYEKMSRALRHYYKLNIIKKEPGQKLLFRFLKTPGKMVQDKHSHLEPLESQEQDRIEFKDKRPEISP
# Method in brief: as §1
# ELF5 = molecular target: T11, ELF5 (Homo sapiens, UniProt Q9UKW6-2 1-255); settings: protein: recombinant; tags: N-terminal GST; dsDNA, one strand shown
# T11 sequence: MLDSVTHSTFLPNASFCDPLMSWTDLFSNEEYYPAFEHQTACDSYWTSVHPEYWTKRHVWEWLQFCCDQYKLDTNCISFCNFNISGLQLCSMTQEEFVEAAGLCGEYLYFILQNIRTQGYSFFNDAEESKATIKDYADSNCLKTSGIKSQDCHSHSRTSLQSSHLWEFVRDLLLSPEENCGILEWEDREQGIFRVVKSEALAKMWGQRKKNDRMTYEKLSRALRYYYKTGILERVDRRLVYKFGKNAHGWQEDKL
# Method in brief: as §1
# ETV3 = molecular target: T12, ETV3 (Homo sapiens, UniProt P41162-2 1-143); settings: protein: recombinant; tags: N-terminal GST; dsDNA, one strand shown
# T12 sequence: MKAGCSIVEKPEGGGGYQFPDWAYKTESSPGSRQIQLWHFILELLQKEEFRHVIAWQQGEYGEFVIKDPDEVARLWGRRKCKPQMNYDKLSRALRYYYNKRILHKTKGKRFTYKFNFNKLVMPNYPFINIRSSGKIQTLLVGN
# Method in brief: as §1
# ETV6 = ETV6 (Homo sapiens, UniProt P41212 1-452); settings: protein: recombinant; tags: N-terminal GST; dsDNA, one strand shown
# Chain of ETV6 (P41212 whole entry): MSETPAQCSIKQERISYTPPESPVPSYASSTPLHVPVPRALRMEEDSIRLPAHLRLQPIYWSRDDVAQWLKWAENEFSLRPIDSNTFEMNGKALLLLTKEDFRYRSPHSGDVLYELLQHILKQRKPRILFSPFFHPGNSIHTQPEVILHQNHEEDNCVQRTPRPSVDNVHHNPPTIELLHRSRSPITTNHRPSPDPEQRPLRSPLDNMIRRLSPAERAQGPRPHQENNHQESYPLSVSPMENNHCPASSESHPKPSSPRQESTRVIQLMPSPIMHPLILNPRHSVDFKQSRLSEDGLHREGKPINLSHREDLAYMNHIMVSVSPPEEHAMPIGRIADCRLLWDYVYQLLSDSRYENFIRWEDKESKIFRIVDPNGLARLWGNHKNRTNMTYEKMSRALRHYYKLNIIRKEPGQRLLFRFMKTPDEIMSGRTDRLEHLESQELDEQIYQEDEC
# Method in brief: as §1
sequence,measurement,setting,value
ACTTAC,binding signal,FEV,"1.09 fold enrichment (6-mer frequency, TF over GST control)"
same,binding signal,ETV5,"1.17 fold enrichment (6-mer frequency, TF over GST control)"
same,binding signal,HSF1,"1.15 fold enrichment (6-mer frequency, TF over GST control)"
same,binding signal,SPIC,"1.1 fold enrichment (6-mer frequency, TF over GST control)"
same,binding signal,ELF4,"1.24 fold enrichment (6-mer frequency, TF over GST control)"
same,binding signal,ELK4,"1.12 fold enrichment (6-mer frequency, TF over GST control)"
same,binding signal,ETV2,"1.06 fold enrichment (6-mer frequency, TF over GST control)"
same,binding signal,ELF3,"1.23 fold enrichment (6-mer frequency, TF over GST control)"
same,binding signal,CRX,"1.42 fold enrichment (6-mer frequency, TF over GST control)"
same,binding signal,ETV1,"1.16 fold enrichment (6-mer frequency, TF over GST control)"
same,binding signal,ERF,"1.08 fold enrichment (6-mer frequency, TF over GST control)"
same,binding signal,ETV3L,"1.09 fold enrichment (6-mer frequency, TF over GST control)"
same,binding signal,ETS2,"1.14 fold enrichment (6-mer frequency, TF over GST control)"
same,binding signal,SPDEF,"1.13 fold enrichment (6-mer frequency, TF over GST control)"
same,binding signal,ETV7,"1.14 fold enrichment (6-mer frequency, TF over GST control)"
same,binding signal,ELF5,"1.21 fold enrichment (6-mer frequency, TF over GST control)"
same,binding signal,ETV3,"1.09 fold enrichment (6-mer frequency, TF over GST control)"
same,binding signal,ETV6,"1.13 fold enrichment (6-mer frequency, TF over GST control)"
